Measurements from PubChem BioAssay (NCATS).
Where “and” joins values, the source holds several entries; their conditions need not be identical. Identical values can stand only once. Inconclusive results are not listed. Where a call stands in place of a potency, no number is given. Calls of active or inactive are those of the source. Unless noted, the call rests on the fitted dose curve; in most records, active means well fitted curve in the direction sought with a large enough effect; inconclusive means small, poorly fitted or top-dose-only effect, or another doubt; inactive means no such curve, though single readings can be large; an effect the other way counts as inactive or inconclusive.

How the values were obtained:
[1] = Cell Viability - BJ (AID 421; calls by dose curve;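 further: potency means the concentration at half of the fitted maximal effect; cells exposed to compound for 40 hours at 37 °C before readout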); conditions: BJ fibroblast viability, qHTS
How it was run: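 Luminescent ATP signal (CellTiter-Glo, 20 min at room temperature) served as the read-out of viable BJ cells after 40 hours of compound treatment. Responses were scaled between DMSO and 100 uM tamoxifen, and AC50 values were obtained by Hill modeling.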

[2] = Cell Viability - Jurkat (AID 426;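 active means dose-dependent loss of cell ATP signal giving a full or clear fitted curve, ranked by lower potency value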; further: potency means the concentration at half of the fitted maximal effect); conditions: qHTS
How it was run: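 Seed 5000 Jurkat E6-1 cells/well; add compound; incubate 40 hr at 37 °C; add CellTiter-Glo; wait 20 min at room temperature; read luminescence. Fit concentration-response with Hill equation for AC50.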

[3] = Cell Viability - Hek293 (AID 427;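 active means compounds whose dose-response curve shows a full or clear partial loss of cell viability, called from curve shape rather than a numeric limit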;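 further: potency means the concentration at half of the fitted maximal effect; cells exposed to compound for 40 hours at 37 °C before reading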); conditions: qHTS
How it was run: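 Luminescent ATP read-out (CellTiter-Glo, 20 min RT) after 40 hr compound exposure at 37 °C in complete medium. Signal normalized to DMSO (basal) and 100 uM tamoxifen (100% inhibition); concentration-response fitted with the standard Hill equation to give AC50.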

[4] = Cell Viability - HepG2 (AID 433; calls by dose curve;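 further: potency means the concentration at half of the fitted maximal effect; potency for ATP loss meaning cytotoxicity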); conditions: qHTS
How it was run: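 HepG2 cells, 1500 per well, treated 40 hr at 37 °C in complete medium; viability from intracellular ATP by CellTiter-Glo luminescence. Normalized to DMSO and 100 uM tamoxifen; AC50 from Hill fit of qHTS concentration-response.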

[5] = Cell Viability - SK-N-SH (AID 435; calls by dose curve;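 further: potency means the concentration at half of the fitted maximal effect; compound exposure lasted 40 h at 37 °C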); conditions: SK-N-SH neuroblastoma cell viability qHTS
How it was run: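 SK-N-SH neuroblastoma cells (1500/well) treated 40 h at 37 °C in complete medium; viability read as cellular ATP by CellTiter-Glo luminescence. Normalized to DMSO and 100 uM tamoxifen; AC50 from Hill fits of qHTS concentration-response.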

[6] = Cell Viability - Renal Proximal Tubule (AID 545); conditions: renal proximal tubule cells viability; series mostly up to 91.7 µM; further: nearly all actives have a fitted effect of over 40% in size
How it was run: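 Rat renal proximal tubule primary cells, 1000/well, exposed to compounds for 40 hr at 37 °C in complete medium; cellular ATP read by CellTiter-Glo luminescence. AC50 from concentration-response fitted with standard Hill equation.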

[7] = Cellular Toxicity (caspase-3) HUV-EC-C (AID 656); conditions: HUV-EC-C cells, caspase-3 activation (apoptosis), vehicle = 0, 100 µM tamoxifen = 100%; series mostly up to 92.2 µM
How it was run: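 HUV-EC-C cells (1000/well) in complete medium, compound-treated 16 h at 37 °C; caspase-3/7 activity read by Caspase-Glo 3/7 luminescence. Normalized to DMSO (basal) and 100 uM tamoxifen (100%); AC50 from Hill-equation concentration-response fits.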

[8] = Cellular Toxicity (caspase-3) SHSY5Y (AID 657); conditions: SH-SY5Y caspase-3 activation, DMSO zero, 10 µM staurosporine = 100%; series mostly up to 91.7 µM
How it was run: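 SH-SY5Y human neuroblastoma cells, 1500/well, exposed to compound for 16 hours at 37 °C in complete medium. Caspase-3/7 activity read by Caspase-Glo luminescence after 1 hr at room temperature, normalized to DMSO and 10 uM staurosporine; AC50 from Hill fit.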

[9] = Cellular Toxicity (caspase-3) MRC-5 (AID 659); conditions: MRC-5 cells, luminescence, normalized: DMSO 0%, 10 µM staurosporine 100%; series mostly up to 91.7 µM
How it was run: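 MRC-5 human normal lung fibroblasts, 1500 cells/well, treated 16 h at 37 °C in complete medium. Caspase 3/7 measured by Caspase-Glo luminescence after 1 h at room temperature. Normalized to DMSO and 10 uM staurosporine; AC50 from Hill fit.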

[10] = MultiTox-Fluor Cytotoxicity Assay - LYMP1-002 - Live Cells (AID 955); conditions: LYMP1-002 lymphoblastoid live-cell protease fluorescence viability; series mostly up to 46.1 µM
How it was run: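 Cytotoxicity in the human lymphoblastoid line LYMP1-002 is measured as loss of live-cell protease activity after 16 h treatment in complete culture medium. AC50 is derived from Hill-equation fits of qHTS concentration-response data.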

[11] = Cell Viability - LYMP1-003 - Assay at 24 hr (AID 963); conditions: LYMP1-003 lymphoblastoid cell viability; series mostly up to 92.2 µM
How it was run: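 Acute toxicity in LYMP1-003 lymphoblastoid cells: 24 hr compound treatment at 37 C, ATP measured with CellTiter-Glo after 30 min at room temperature. AC50 derived by fitting the Hill equation to qHTS titrations.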

[12] = Cell Viability - LYMP2-009 (AID 968); conditions: LYMP2-009 lymphoblastoid cell viability; series mostly up to 92.2 µM; further: nearly all actives have a fitted effect of over 55% in size
[13] = Cell Viability - LYMP2-017 (AID 972); conditions: LYMP2-017 lymphoblastoid cell viability; series mostly up to 92.2 µM;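 further: cells exposed to compound for 24 hours at 37 °C; nearly all actives have a fitted effect of over 55% in size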
How it was run: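 Steps: plate 2500 lymphoblastoid cells per well; incubate 5 hr at 37 C; add compound across a concentration series and incubate 24 hr at 37 C; add CellTiter-Glo and read luminescence after 30 min at room temperature; fit Hill curves for AC50.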

[14] = Cell Viability - LYMP2-025 (AID 976); conditions: LYMP2-025 lymphoblastoid cell viability; series mostly up to 92.2 µM
How it was run: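 In qHTS format, LYMP2-025 lymphoblastoid cells in complete culture medium received compound for 24 hr; ATP-based CellTiter-Glo signal gave viability, with AC50 derived by Hill equation.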

[15] = Cell Viability - LYMP2-016 (AID 984); conditions: LYMP2-016 lymphoblastoid cell viability, qHTS; series mostly up to 92.2 µM;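 further: cells exposed to compound for 24 hours at 37 °C; nearly all actives have a fitted effect of over 55% in size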
How it was run: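 Human lymphoblastoid LYMP2-016 cells, 2500 per well, treated with compounds for 24 h at 37 C. Viability read as intracellular ATP by CellTiter-Glo luminescence after 30 min at room temperature; AC50 from Hill fits of concentration-response.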

[16] = Cell Viability - LYMP2-024 (AID 988); conditions: LYMP2-024 lymphoblastoid cell viability; series mostly up to 92.2 µM; further: nearly all actives have a fitted effect of over 60% in size
How it was run: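 Acute toxicity is measured as concentration-dependent loss of intracellular ATP in a human lymphoblastoid line treated 24 hours at 37 C. Luciferase luminescence quantifies ATP; AC50 values come from standard Hill-equation modelling.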

[17] = qHTS Assay for Identification of Small Molecule Inducers of Hypoxia Response (AID 2120; active means well fitted curve in the direction sought with a large enough effect in the signal ratio, with a control signal flat, not every such curve was filed as active; the % refers to the signal ratio); conditions: hypoxia response reporter cells, beta-lactamase ratio readout; series mostly up to 104 µM
How it was run: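 Induction of beta-lactamase reporter activity was measured in CellSensor HRE-bla ME-180 cells after 17 h compound treatment at 37 degrees C, using CCF4 substrate and the 460nm/530nm emission ratio to derive AC50 values.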

[18] = qHTS assay for small molecule agonists of retinoid X receptor alpha signaling (AID 588544); conditions: HEK293T RXRa-UAS-bla, beta-lactamase reporter, 18 h; 530 nm emission
[19] = biological target: Peroxisome proliferator-activated receptor alpha (Homo sapiens) (UniProt Q07869); assay: qHTS assay for small molecule agonists of the peroxisome proliferator-activated receptor alpha (PPARalpha) signaling pathway (AID 651778); conditions: PathHunter PPARalpha complementation, chemiluminescence, 6 h; stronger effect = higher value
Peroxisome proliferator-activated receptor alpha (Homo sapiens), sequence (Q07869 whole entry, looked up, the tested form may be a part): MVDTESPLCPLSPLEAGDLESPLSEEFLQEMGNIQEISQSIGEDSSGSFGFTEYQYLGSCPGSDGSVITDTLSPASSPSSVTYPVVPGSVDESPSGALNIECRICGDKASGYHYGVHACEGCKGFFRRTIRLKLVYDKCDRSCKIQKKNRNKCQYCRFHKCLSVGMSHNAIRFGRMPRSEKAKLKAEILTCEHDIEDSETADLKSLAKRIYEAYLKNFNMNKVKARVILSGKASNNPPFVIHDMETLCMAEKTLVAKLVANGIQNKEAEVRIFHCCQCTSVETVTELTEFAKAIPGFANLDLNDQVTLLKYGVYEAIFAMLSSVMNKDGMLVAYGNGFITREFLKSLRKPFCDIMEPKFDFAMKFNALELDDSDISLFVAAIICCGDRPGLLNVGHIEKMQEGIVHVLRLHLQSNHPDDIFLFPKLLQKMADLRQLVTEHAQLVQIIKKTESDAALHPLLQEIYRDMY
How it was run: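 Enzyme-fragment complementation assay in which ligand-bound PPARalpha translocates and forms an active enzyme that generates chemiluminescence. Cells were plated overnight, exposed to compound for 6 hr at 37 C, and then given detection reagent for 60 min at room temperature.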

[20] = qHTS assay for small molecule agonists of the antioxidant response element (ARE) signaling pathway measured by Nrf2-dependant transcriptional activity - cell viability counter screen (AID 720653; active means well fitted curve in the direction sought with a large enough effect in the repeat runs; an effect the other way counts as inactive or inconclusive); conditions: ARE-bla HepG2 viability, CellTiter-Glo ATP luminescence, 16 h; stronger effect = lower value
How it was run: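 ARE-bla HepG2 cells treated with compounds for 16 h at 37C; this counter screen measures viability as intracellular ATP by CellTiter-Glo luminescence after 30 min at room temperature.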

| Structure (SMILES) | Potency [1] | Potency [2] | Potency [3] | Potency [4] | Potency [5] | outcome [6] | outcome [7] | outcome [8] | outcome [9] | outcome [10] | outcome [11] | Potency [12] | Potency [13] | Potency [14] | Potency [15] | Potency [16] | Potency [17] | max response [18] | max response [19] | max response [20] |
| --- | --- | --- | --- | --- | --- | --- | --- | --- | --- | --- | --- | --- | --- | --- | --- | --- | --- | --- | --- | --- |
| O=C(O)CCl | > 92 µM (inactive) | > 92 µM (inactive) | > 92 µM (inactive) | > 92 µM (inactive) | > 92 µM (inactive) | inactive | inactive | inactive | inactive | inactive | inactive | inactive | inactive | inactive | inactive | inactive | inactive | -10.2% | -6.37% (inactive) | 1.47% (inactive) |
| Brc1cccc(-c2ccccc2)c1 | > 92 µM (inactive) | > 92 µM (inactive) | > 92 µM (inactive) | > 92 µM (inactive) | > 92 µM (inactive) | inactive | inactive | inactive | inactive | inactive | inactive | inactive | inactive | inactive | inactive | inactive | inactive | -12% | -1.43% (inactive) | -6.68% (inactive) |
| CCNCC | > 92 µM (inactive) | > 92 µM (inactive) | > 92 µM (inactive) | > 92 µM (inactive) | > 92 µM (inactive) | inactive | inactive | inactive | inactive | inactive | inactive | inactive | inactive | inactive | inactive | inactive | inactive | -7.47% | 7.15% (inactive) | 14.5% (inactive) |
| O=[N+]([O-])c1cccc2c([N+](=O)[O-])cccc12 | > 92 µM (inactive) | > 92 µM (inactive) | > 92 µM (inactive) | > 92 µM (inactive) | > 92 µM (inactive) | inactive | inactive | inactive | inactive | inactive | inactive | inactive | inactive | inactive | inactive | inactive | inactive | -11.5% | -0.14% (inactive) | 5.81% (inactive) |
| c1ccc(C2CO2)cc1 (stereo not given) | > 92 µM (inactive) | > 92 µM (inactive) | > 92 µM (inactive) | > 92 µM (inactive) | > 92 µM (inactive) | inactive | inactive | inactive | inactive | inactive | inactive | inactive | inactive | inactive | inactive | inactive | inactive | -3.27% | 0.189% (inactive) | -5.33% (inactive) |
| C=C(Cl)CCl | > 92 µM (inactive) | > 92 µM (inactive) | > 92 µM (inactive) | > 92 µM (inactive) | > 92 µM (inactive) | inactive | inactive | inactive | inactive | inactive | inactive | inactive | inactive | inactive | inactive | inactive | inactive | -8.31% | -4.17% (inactive) | 19% (inactive) |
| ClCCCCl | > 92 µM (inactive) | > 92 µM (inactive) | > 92 µM (inactive) | > 92 µM (inactive) | > 92 µM (inactive) | inactive | inactive | inactive | inactive | inactive | inactive | inactive | inactive | inactive | inactive | inactive | inactive | 1.73% | -2.57% (inactive) | 1.55% (inactive) |
| CC12CC1(C)C(=O)N(c1cc(Cl)cc(Cl)c1)C2=O (stereo not given) | > 92 µM (inactive) | > 92 µM (inactive) | > 92 µM (inactive) | > 92 µM (inactive) | > 92 µM (inactive) | inactive | inactive | inactive | inactive | inactive | inactive | inactive | inactive | inactive | inactive | inactive | inactive | -5.02% and -2.83% | -1.35% (inactive) and -2.97% (inactive) | -1.37% (inactive) and -4.13% (inactive) |
| CC(C)CC(C)N (stereo not given) | > 92 µM (inactive) | > 92 µM (inactive) | > 92 µM (inactive) | > 92 µM (inactive) | > 92 µM (inactive) | inactive | inactive | inactive | inactive | inactive | inactive | inactive | inactive | inactive | inactive | inactive | inactive | -12.2% | 1.79% (inactive) | 0.53% (inactive) |
| Clc1ccc(C(Cl)(Cl)Cl)c(Cl)c1 | > 92 µM (inactive) | > 92 µM (inactive) | > 92 µM (inactive) | > 92 µM (inactive) | > 92 µM (inactive) | inactive | inactive | inactive | inactive | inactive | inactive | inactive | inactive | inactive | inactive | inactive | inactive | -5.84% | -0.345% (inactive) | -1.74% (inactive) |
| [O-][Cl+]O | > 92 µM (inactive) | > 92 µM (inactive) | > 92 µM (inactive) | > 92 µM (inactive) | > 92 µM (inactive) | inactive | inactive | inactive | inactive | inactive | inactive | inactive | inactive | inactive | inactive | inactive | inactive | -9.53% | 0.737% (inactive) | 3.42% (inactive) |
